# This is a sample that favours compounds with a hit; in the whole collection about 2.2% have one here.
# MITF TRPM1 inh: reduces MITF-dependent TRPM1 promoter luciferase signal | SK-MEL-5 TRPM1 promoter luciferase, 24 h | inhibition, % at 12.5 µM | 330,000 compounds, 0.83% hits | AID 488899;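 active = mean inhibition across replicates of 60% or more, whatever share of single replicates reaches that level; inconclusive = some that reach 60%, reason not given; inactive = mean inhibition across replicates below 60%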
# LGR2 antag: Drosophila LGR2 receptor signaling inhibition. HEK293 LGR2, CRE-luciferase, bursicon-stimulated, 4 h. inhibition, % at 9.99 µM. 380,000 compounds, 0.35% hits. AID 720647;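 active = drop in luminescence signal, shown as inhibition above about 50% in the replicate tests, limit read from the data, passing the limit was not always enough; inconclusive = probably only some replicates passing the limit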;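 note: agonist challenge used bursicon conditioned medium at about half maximal strength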
# LMP1 NFkB inh: reduces LMP1-driven NF-kappaB luciferase signal | inhibition, % at 12.5 µM | LMP1-induced NF-kappaB luciferase reporter cells, luminescence | 350,000 compounds, 0.69% hits; in the data active = inhibition above about 41%; inconclusive = no clear call, values can overlap the other calls
# PAX8 reporter: lowers PAX8-driven luciferase in RMG-I cells; RMG-I TPO-luciferase reporter, SteadyGlo, 24 h; inhibition, % at 12.6 µM; 360,000 compounds, 1.2% hits; AID 652154;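 active = mean replicate inhibition at least 60% with every replicate also reaching 60%; inconclusive = only one of the two criteria is met; inactive = mean below 60% and not all replicates reaching 60%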;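 note: luciferase light reporting Pax8 driven TPO promoter activity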
# Shn3 inh set2: reduces Shn3 3'UTR luciferase signal in osteoblasts; Clone20 osteoblast Shn3 3'UTR firefly luciferase, 24 h; 360,000 compounds, 0.52% hits; AID 588674; inhibition, % at 12.5 µM;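 active = mean inhibition of at least 75% with every replicate also reaching 75%; inconclusive = mean inhibition at least 75% but some replicate below; inactive = mean inhibition below 75%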
# EWS-Fli block: blocks EWS/Fli oncoprotein-driven transcription. inhibition, % at 12.6 µM. A673 NR0B1-luciferase reporter, viability-normalised. AID 651661. 350,000 compounds, 0.67% hits;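 active = mean inhibition of at least 50% after viability correction, with every replicate also passing that limit; inconclusive = mean reaches 50% but only one of two replicates passes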;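 note: firefly luciferase signal divided by Alamar Blue viability fluorescence both relative to DMSO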
# DNA binder FP: binds DNA displacing acridine orange. AC35, µM (series often up to 68 µM). shares compounds with EWS-Fli block. salmon sperm DNA acridine orange fluorescence polarization. 640 compounds, 2% hits;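 active = fitted curve reaches a 35% signal fall AC35 below twice the sample's top valid tested dose, actives reach about 48 µM in these data; inactive = the rest, including activity in the rising direction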;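 note: lower polarization ratio signals compound binding to DNA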
# Numbers stand for hits; – = inactive; ? = inconclusive; · = no result shown; ! = a repeat was not active.
SMILES,MITF TRPM1 inh,LGR2 antag,LMP1 NFkB inh,PAX8 reporter,Shn3 inh set2,EWS-Fli block,DNA binder FP
CCOc1cc(C(=O)NCc2ccccc2)ccc1OCC(=O)N1CCOCC1,–,–,–,–,–,–,·
COCCCn1c(SCC(=O)NC2CCCCC2)nc2ccccc2c1=O,·,–,–,–,–,–,·
CCNC(=O)[C@H]1[C@H](CO)[C@H]2Cn3c(ccc(-c4ccccc4F)c3=O)[C@@H]1N2Cc1cccnc1,·,–,·,–,·,–,·
COc1ccccc1NC(=O)N1CCCCN2[C@H](CO)[C@H](c3ccc(-c4cccc(C)c4)cc3)[C@H]2C1,·,–,·,104,·,61,–
C[C@@H]1CN([C@@H](C)CO)C(=O)c2cc(C3=CCCC3)cnc2O[C@H]1CN(C)C(=O)C1CCOCC1,·,–,·,–,·,–,·
COc1ccc(-c2ccc3c(c2)[C@H]2[C@H](CCN2S(=O)(=O)c2ccc(OC)cc2)[C@@H](CO)N3C)cc1,·,–,·,79.4,·,54.7,–
C[C@H](CO)N1C[C@H](C)[C@@H](CN(C)Cc2ccc(C(F)(F)F)cc2)OCCCC[C@H](C)Oc2ccc(NC(=O)Nc3ccccc3)cc2C1=O,·,–,·,–,·,–,·
Cn1c(N=Nc2ccccc2)nc2ccccc21,–,·,–,·,–,–,·
COc1ccc2c3c(n(C)c2c1)[C@H](CO)N(C(=O)CC1CC1)CC31CN(C(=O)CC2CC2)C1,·,–,·,·,·,–,·
O=C(C1CC1)N1C[C@@H]2N[C@H](C1)C2c1ccc(/C=C/c2ccccc2)cc1 (stereo partly specified),·,–,·,–,·,53!,–
CCCNC(=O)[C@@H]1[C@@H](CO)[C@@H]2Cn3c(ccc(-c4ccccc4)c3=O)[C@H]1N2C(=O)CC,·,–,·,·,·,55,–
CC(=O)Oc1ccccc1C(=O)Nc1ccccc1,–,–,–,–,–,–,·
O=C(NC(c1ccc(F)cc1)c1ccc2ccccc2n1)C1CCN(Cc2cccc(C(F)(F)F)c2)CC1 (stereo unspecified),·,–,·,–,–,58,–
COc1ccc(/C=C/C(=O)c2cc(F)ccc2OC(=O)c2ccccc2OC)cc1OC,–,?,–,85,–,59,–
C[C@H](CO)N1C[C@H](C)[C@@H](CN(C)C(=O)Nc2ccccc2)Oc2ncc(C#CC3CCCC3)cc2C1=O,·,–,·,–,·,–,·
CCOc1ccccc1CNC(=O)c1ccc(Sc2ccc(Cl)cc2)c(NC(C)=O)c1,–,–,–,–,–,79.9,–
CCOc1ccc(C(c2c(NC(=O)c3ccccc3)sc(C)c2C)N2CCN(CCO)CC2)cc1 (stereo unspecified),–,–,–,–,–,80,–
CC(C)N1CCc2c(sc(NC(=O)c3nc4ccccc4s3)c2C(N)=O)C1,–,–,–,–,–,–,·
CC(=O)c1sc(Nc2nc3ccc(F)cc3s2)nc1C,–,·,–,·,–,·,·
Cc1ccccc1S(=O)(=O)N1CC[C@@H]2[C@@H](CO)Nc3ccc(-c4ccc(C#N)cc4)cc3[C@@H]21,·,–,·,–,·,54.4,–
O=c1[nH]cnc2nc(-c3ccccc3)c(-c3ccccc3)nc12,–,·,–,–,–,·,·
Nc1nc(=S)c2[nH]cnc2[nH]1,78,–,85,94,–,61,–
C=CCOC(=O)c1sc(NC(=O)c2ccc(OC)cc2)nc1C,–,–,–,–,–,55.6,–
COc1ccc(/C=N/NS(=O)(=O)c2ccccc2)cc1OC(=O)c1ccc(C)cc1,–,·,–,·,–,·,·
CO[C@@H]1CN(C)C(=O)c2cc(NS(=O)(=O)c3ccc(Oc4ccccc4)cc3)ccc2OC[C@H](C)NC[C@@H]1C,·,–,·,–,·,–,·
SMILES,MITF TRPM1 inh,LGR2 antag,LMP1 NFkB inh,PAX8 reporter,Shn3 inh set2,EWS-Fli block,DNA binder FP
C[C@@H]1CN([C@@H](C)CO)C(=O)c2cc(NS(=O)(=O)c3ccccc3)ccc2O[C@@H](C)CCCCO[C@H]1CN(C)Cc1ccc(C(F)(F)F)cc1,·,–,·,?,·,–,·
Cc1ccc(NC(=O)c2cc(N3C(=O)CCC3=O)ccc2N2CCOCC2)cc1,–,–,–,–,–,–,·
C[C@H](CO)N1C[C@H](C)[C@H](CN(C)C(=O)Nc2ccccc2F)Oc2ncc(C#CCN(C)C)cc2C1=O,·,–,·,–,·,–,·
O=C(Nc1ccccc1F)N1CCCCN2[C@H](CO)[C@H](c3ccc(/C=C/c4ccccc4)cc3)[C@H]2C1,·,–,·,–,·,76,–
CCN1C/C(=C/c2ccc(N3CCOCC3)cc2)C(=O)/C(=C/c2ccc(N3CCOCC3)cc2)C1,93.1,–,–,–,–,70.4,15.4µM
COc1ccc(/C=C2/NC(=O)N(CC(=O)Nc3cccc(C)c3)C2=O)cc1O,–,–,–,–,–,62.3,–
CN=c1scc(-c2ccccc2F)n1/N=C/c1ccc[nH]1,90.3,93.3,82.5,95.6,–,87.2,–
Cc1cc(Br)ccc1N=C1C(=O)Nc2ccccc21,–,–,–,–,–,55,–
COc1ccc(OC)c(-c2nnc3n2N=C(c2ccc(OC)c(OC4CCOC4)c2)CS3)c1 (stereo unspecified),70.8,–,–,96.8,–,59.1,–
COc1ccc2c3c([nH]c2c1)[C@@H](CO)N(C(=O)Nc1ccc(F)cc1)CC31CCN(S(=O)(=O)c2ccccc2)CC1,·,–,·,·,·,–,·
CCn1c(C)cc(C(=O)CN2C(=O)c3ccccc3S2(=O)=O)c1C,68,72,73,–,–,78,–
COc1ccc(NC(=O)Nc2ccc3c(c2)C(=O)N([C@H](C)CO)C[C@@H](C)[C@H](CN(C)C(=O)Nc2ccc(OC)cc2)O3)cc1,·,–,·,–,·,–,·
Cc1ccc2c(c1)C(=O)N1[C@H]3c4cc(Br)ccc4OC[C@@H]3[C@H](c3ccccc3)[C@]1(C)C(=O)N2,–,–,–,–,–,56,–
O=C(NCC[C@@H]1CC[C@H](NC(=O)C2CCC2)[C@H](CO)O1)c1cc(Cl)cc(Cl)c1,·,–,·,–,·,–,·
C[C@@H]1CCCCO[C@H](CN(C)Cc2ccc(C(=O)Nc3ccccc3N)cc2)[C@@H](C)CN([C@H](C)CO)C(=O)c2cc(NS(=O)(=O)c3ccc(Cl)cc3)ccc2O1,·,–,·,–,·,61,–
Cc1ccc(S(=O)(=O)Nc2ccc3c(c2)C(=O)N([C@@H](C)CO)C[C@@H](C)[C@H](CN(C)C(=O)c2ccncc2)OCCCC[C@H](C)O3)cc1,·,–,·,–,·,–,·
COc1cc2c3nnc(-c4ccccc4)c-3cn(Cc3ccc(F)cc3)c2cc1OC,–,·,–,–,–,–,·
Nc1ccc(Cn2ccc3c4c(N)nc(N)nc4ccc32)cc1,85,–,–,70,–,70,–
O=C1Nc2ccccc2C1=Nc1ccccc1-c1ccccc1,–,–,78,–,–,55,–
C[C@@H]1CN([C@@H](C)CO)C(=O)c2cc(NS(=O)(=O)c3ccc(Cl)cc3)ccc2O[C@@H]1CN(C)Cc1ccc(C(=O)Nc2ccccc2N)cc1,·,–,·,·,·,53,–

# High-throughput results (PubChem)
